High-throughput results from PubChem BioAssay.
Sampled rows, rich in hits. Any-hit rate of the full collection: about 6.2%.
HCMV inh = human cytomegalovirus inhibition; activity change, negative = inhibition, % at 57.5 µM; HFF cells, HCMV-luciferase reporter, 72 h; stronger effect = lower value; actives 4.5% (n = 410,000); AID 1259415; in the data active means activity change below about -60%; inconclusive means no clear call, values can overlap the other calls; inactive means above about -39%
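After 16 h attachment at 37C, HFF cells received test compound and HCMV-luciferase (1 PFU/cell); reporter luminescence read 72 h later, data normalized against buffer-only and known inhibitor Salinomycin.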
Marburg entry inh = inhibitors of Marburg virus binding or cell entry; Potency, µM (top dose mostly 37.8 µM), usual class: inhibitors; AID 540276; Marburg virus pseudotyped entry inhibition, cell reporter; actives 1.8% (n = 300,000); calls by dose curve; tested in HEK293 cells
FMDV antiviral = antivirals against foot and mouth disease virus. FMDV antiviral cell-based qHTS. Potency, µM (doses to about 57.9 µM), actives largely listed as inhibitors. actives 1.2% (n = 410,000). AID 1159524; calls by dose curve; tested in HEK293T cells; further: read-out not given here; nearly all actives have a fitted effect of over 45% in size
Lassa entry inh = blocks Lassa virus binding to or entry into cells; Potency, µM (series often up to 37.9 µM), most hits filed as inhibitors; AID 540256; actives 1.2% (n = 300,000); Lassa virus pseudotype entry inhibition, cell reporter; calls by dose curve; tested in HEK293 cells; further: nearly all actives have a fitted effect of over 50% in size
WI-38 tox = counter-screen for perinucleolar compartment inhibitors: WI-38 cytotoxicity; shares compounds with Marburg entry inh; WI-38 normal lung fibroblasts, ATPLite luminescence ATP viability, 24 h; Potency, µM (doses to about 46.1 µM), hits mostly inhibitors; 120 tested, under 10 active
PNC assembly inh = confirmation of perinucleolar compartment assembly inhibitors | shares compounds with Marburg entry inh | PC3M PTB-GFP, PNC prevalence imaging, 16 h | Potency, µM (highest dose often 46.1 µM), hits mostly inhibitors | actives 50% (n = 120) | AID 2730
PC3M caspase = activates caspase 3/7 in PC3M cells in PNC counter-screen; shares compounds with Marburg entry inh; PC3M-GFP caspase 3/7 activation, luminescence, 24 h; activity change, positive = activation, % at 46.1 µM; 120 tested, under 10 active
A number is an active result; - = inactive; ? = inconclusive; . = not tested or not shown. Unless noted, the call rests on the fitted dose curve; in most records, active means well fitted curve in the direction sought with a large enough effect; inconclusive means small, poorly fitted or top-dose-only effect, or another doubt; inactive means no such curve, though single readings can be large; an effect the other way counts as inactive or inconclusive.

SMILES	HCMV inh	Marburg entry inh	FMDV antiviral	Lassa entry inh	others
CC1(C2CC2)NC(=O)N(CC(=O)N2CCN(c3cccc(C(F)(F)F)c3)CC2)C1=O (stereo not given)	?	-	35µM	-
O=C(CSCc1ccccc1Cl)Nc1ccc2c(c1)OCCO2	-	-	-	?
COc1nc(OC)nc(Oc2ccc(Cl)cc2[N+](=O)[O-])n1	-	-	-	-
CCOC(=O)c1c(C)[nH]c(C(=O)OC/C(O)=C(\C#N)c2nc3ccccc3[nH]2)c1C	.	-	-	-
CCN1C(Nc2ccccc2)=NC[C@@H]1Cc1ccccc1	-	.	-	.
Fc1ccc(C(NCCc2ccc(Cl)cc2)c2nnc(-c3ccccc3)o2)c(Cl)c1 (stereo not given)	-	-	-	-
O=C(C[C@H]1C[C@H](C(=O)N2CCOCC2)[C@@]2(CCC3CCCC3)c3[nH]c4ccc(Cl)cc4c3CCN2C1=O)NCCc1ccccn1	-	.	-	.
COc1ccc(CCC(=O)N/N=C(\C)c2ccc3c(c2)OCO3)cc1	-	-	-	0.35µM
Oc1c(Br)cc(Cl)cc1C=Nc1ccc(N2CCOCC2)cc1	-	-	-	?
CCN(C[C@H]1N[C@@](Cc2ccccc2)(C(=O)OC)[C@H]2C(=O)N(Cc3ccccc3)C(=O)[C@@H]12)C(=O)c1ccc(F)cc1	-	.	-	.
CCOc1nc2ccccc2cc1C=O	-73	-	-	-
Cc1cc(C(=O)N/N=C/c2cc(Br)cc(Br)c2OC(=O)c2ccccc2)n[nH]1	.	-	.	?	WI-38 tox=-;PNC assembly inh=?;PC3M caspase=-
CCC(=O)NC(c1cccs1)c1cc([N+](=O)[O-])c2cccnc2c1O (stereo not given)	-81	?	-	?
COC(=O)CSc1nnc(-c2ccc(NS(=O)(=O)c3ccccc3)cc2)o1	-	-	-	-
COc1ccc(Oc2ccc(C(F)(F)F)cc2NC(=O)c2ccc(OC)cc2)cc1	-	.	-	.
C#CCn1c(=NC(=O)CN2C(=O)CCC2=O)sc2cccc(OC)c21	-	.	-	.
Cc1ccc(C)c(NC(=O)Cc2nc(CNCC(C)C)cs2)c1	-	7.9µM	-	-
O=C(N/N=C/c1cccc([N+](=O)[O-])c1O)C(O)(c1ccccc1)c1ccccc1	-	.	-	.
CCn1c(SCC(=O)c2ccccc2)nnc1-c1cnccn1	-	?	-	-
CCOC(=O)c1ccc(-[n+]2c(-c3ccccc3)cc(-c3ccccc3)cc2-c2ccccc2)cc1	.	.	-	.
C#CCn1c(=NC(=O)c2cccs2)sc2cccc(OC)c21	-97.7	.	-	.
CC1(C(=O)NS(=O)(=O)C2CC2)CCCN(C(=O)c2cccc(C(F)(F)F)c2)C1 (stereo not given)	?	.	-	.
CCCCN(C(=O)Nc1ccc(Cl)cc1)C1CCN(C(C)=O)CC1	-	-	-	?	WI-38 tox=-;PNC assembly inh=-;PC3M caspase=-
CN(C)c1ccc(-[n+]2c(-c3ccccc3)cc(-c3ccccc3)cc2-c2ccccc2)cc1	-99	?	32µM	?
CCOC(=O)C1CCN(S(=O)(=O)c2ccc(Cl)cc2OC)CC1	-	-	-	-
SMILES	HCMV inh	Marburg entry inh	FMDV antiviral	Lassa entry inh	others
COc1ccccc1CC(=O)N1CCN(c2ccccn2)CC1	-73	-	-	-
C=CCOC(=O)/C(=C\c1ccccc1)NC(=O)c1ccc(C)cc1	-67.1	.	-	.
Cc1ccc(/C=N/N2CCN(c3ccncc3S(=O)(=O)N3CCCCC3)CC2)cc1	-	-	?	-
COc1cccc(C(c2nnnn2Cc2ccccc2)N2CCC(n3c(=O)[nH]c4ccccc43)CC2)c1OC (stereo not given)	-70	.	-	.
Cc1ccc(S(=O)(=O)N(C)c2ccc(OCC(=O)Nc3nc4ccccc4s3)cc2)cc1	-80	15µM	?	?	WI-38 tox=-;PNC assembly inh=?;PC3M caspase=-
CC1=C(O)C(=O)C=C2C1=CC=C1C2(C)CCC2(C)C3CC(C)(C(=O)O)CCC3(C)CCC12C (stereo not given)	-78	2.8µM	-	?
O=C(COC(=O)CCc1c[nH]c2ccccc12)Nc1ccccc1C(F)(F)F	-94.4	.	-	.
CCOC(=O)c1c(C)n(C)c2ccc(OCC(O)Cn3c(C)nc4ccccc43)cc12 (stereo not given)	-60.1	?	17.8µM	?
O=[N+]([O-])c1cccnc1S(=O)(=O)c1ccccc1	-99.4	?	22.4µM	?
C(=C\c1ccccc1)/CN1CCN(C(c2cc3ccccc3o2)c2nnnn2Cc2ccccc2)CC1 (stereo not given)	-	.	-	.
